Source: PubChem BioAssay
Shown are actives, neighbours in structure and some others; about 19% of the full set was active somewhere.
TDP1 cell noCPT: qHTS for Inhibitors of human tyrosyl-DNA phosphodiesterase 1 (TDP1): qHTS in cells in absence of CPT; Potency, µM (titrated, usually from 46.2 µM), without a hit: at the top dose activity change, negative = growth inhibition, hits mostly inhibitors; 15% of 420,000 active; DT40 Tdp1-/- hTDP1 cells, no CPT, ATP luminescence, 48 h; AID 686978, 2013; further: potency means the concentration at half of the fitted maximal effect; on the % scale 0 is the no-effect control and ±100 the full control effect; nearly all actives have a fitted effect of over 55% in size
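Compound effects on proliferation are scored in DT40 Tdp1-/-;hTDP1 cells in the absence of CPT. ATP levels (CellTiter-Glo luminescence) are recorded after a ≥48 hr, 37 °C incubation.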
DT40 TDP1 CPT: qHTS for Inhibitors of human tyrosyl-DNA phosphodiesterase 1 (TDP1): qHTS in cells in presence of CPT; chicken DT40 Tdp1-/-;hTDP1 cells + 20 nM CPT, ATP luminescence, 48 h; AID 686979, 2013; 12% of 420,000 active; Potency, µM (titrated, usually from 46.2 µM), for inactives: top-dose activity change, negative = growth inhibition, hits mostly inhibitors; further: potency means the concentration at half of the fitted maximal effect; on the % scale 0 is the no-effect control and ±100 the full control effect; nearly all actives have a fitted effect of over 55% in size
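Cell growth measured by CellTiter-Glo luminescence after a minimum 48 h, 37 C compound exposure with 20 nM CPT in Tdp1-knockout DT40 cells stably expressing hTDP1, seeded 400/well; qHTS titration format.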
TGFb inhibitor: qHTS for Inhibitors of TGF-b; AID 588855, 2011; 1.2% of 410,000 active; Potency, µM (doses to about 46.1 µM), without a hit: at the top dose activity, negative = inhibition, hits mostly inhibitors; HepG2 CAGA-GFP TGF-b/SMAD3 reporter, GFP fluorescence, 18 h; TGF-beta stimulated, 500 pg/mL final; further: potency means the concentration at half of the fitted maximal effect; on the % scale 0 is the no-effect control and ±100 the full control effect; nearly all actives have a fitted effect of over 65% in size
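First, reporter cells (HEPG2 CAGA-GFP) rested 2 h at 37 degrees C. Next, compounds were pinned in and TGF-beta added to 500 pg/mL final. After 18 h, GFP was imaged per cell and summed per well.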
S-ASM inh: Inhibitors of Secretory Acid Sphingomyelinase (S-ASM): qHTS | Sphingomyelin phosphodiesterase (Homo sapiens), P17405 | placental ASM, HMU-PC fluorogenic substrate, 60 min | Potency, µM (doses to about 57.5 µM), inactives show at the top dose activity change, negative = inhibition, actives largely listed as inhibitors | 0.006% of 340,000 active; further: potency means the concentration at half of the fitted maximal effect
Target sequence (P17405 47-631 limits assumed): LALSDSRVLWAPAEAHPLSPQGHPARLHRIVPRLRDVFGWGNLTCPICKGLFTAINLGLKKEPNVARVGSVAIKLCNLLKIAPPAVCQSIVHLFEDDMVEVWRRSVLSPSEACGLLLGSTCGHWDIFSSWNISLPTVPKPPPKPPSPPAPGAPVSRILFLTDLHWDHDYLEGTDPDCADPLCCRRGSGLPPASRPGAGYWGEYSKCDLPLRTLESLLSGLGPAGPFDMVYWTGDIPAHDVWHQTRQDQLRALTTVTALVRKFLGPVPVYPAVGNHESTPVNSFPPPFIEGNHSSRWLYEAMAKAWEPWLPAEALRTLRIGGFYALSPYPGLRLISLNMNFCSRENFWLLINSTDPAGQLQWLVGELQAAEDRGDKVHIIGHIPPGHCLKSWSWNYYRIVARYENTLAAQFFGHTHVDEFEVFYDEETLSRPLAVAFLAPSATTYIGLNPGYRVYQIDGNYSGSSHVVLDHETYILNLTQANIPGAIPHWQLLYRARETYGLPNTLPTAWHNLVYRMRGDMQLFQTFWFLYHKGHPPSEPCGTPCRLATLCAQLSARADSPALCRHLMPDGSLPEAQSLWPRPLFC
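Steps: dispense placental human ASM, pin compound, wait 10 min at room temperature, add HMU-PC0 substrate at 9 uM final, incubate 60 min at 37 °C, add stop solution raising pH to 10, read fluorescence.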
IL-1B inflam inh: qHTS for Inhibitors of Inflammasome Signaling: IL-1-beta AlphaLISA Primary Screen; activity change, % at 57.5 µM; THP-1 LPS/ATP IL-1B secretion, AlphaLISA, 16 h; stronger effect = lower value; 4.7% of 360,000 active; AID 743279, 2014; in the data active means activity change below about -50%; inconclusive means mostly about -30% to -49%; further: on the % scale 0 is the no-effect control and ±100 the full control effect
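Secreted IL-1B measured by AlphaLISA bead assay after 16 h compound exposure of THP-1 cells; compounds (final up to 57.5 uM) added 1 h before LPS (250 ng/mL) and ATP (1.25 mM) stimulation; lower signal means less secretion.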
HepG2 tox: qHTS for Inhibitors of TGF-b: Cytotox Counterscreen. HepG2 CAGA-GFP viability, ATP luminescence, 18 h. Potency, µM (top dose mostly 46.1 µM), without a hit: at the highest dose activity change, negative = cytotoxicity, actives largely listed as cytotoxic. 0.76% of 410,000 active. AID 588856, 2011; further: potency means the concentration at half of the fitted maximal effect
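HepG2 CAGA-GFP cells (1000/well, DMEM with 1% FBS) received compound, then TGF-beta at 500 pg/mL final, and were incubated 18 hours at 37 degrees C. Viability was read by CellTiter-Glo luminescence. Media-only wells were set as complete cell-killing and DMSO as no toxicity.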
Numbers without * were called inactive; i = inactive; ? = inconclusive; . = no result given; [ ] = another dose, or the depositor's remark. Unless noted, the call rests on the fitted dose curve; in most records, active means well fitted curve in the direction sought with a large enough effect; inconclusive means small, poorly fitted or top-dose-only effect, or another doubt; inactive means no such curve, though single readings can be large; an effect the other way counts as inactive or inconclusive.

SMILES	TDP1 cell noCPT	DT40 TDP1 CPT	TGFb inhibitor	S-ASM inh	IL-1B inflam inh	HepG2 tox
CCC(C)C1NC(=O)C(NC(=O)C(CC(C)C)N(C)C(=O)C2CCCN2C(=O)C(C)O)C(C)OC(=O)C(Cc2ccc(OC)cc2)N(C)C(=O)C2CCCN2C(=O)C(CC(C)C)NC(=O)[C@H](C)C(=O)[C@H](C(C)C)OC(=O)CC1O (stereo partly specified)	0.0291µM*	0.0366µM*	-103.6%	0.6%	-100.4*	-2.1%
COC(=O)C1=C(c2ccc(F)cc2OCc2ccccc2)C[C@@H]2CC[C@H]1N2C(=O)NCc1cccc(C(F)(F)F)c1	18.4µM*	?	-4.5%	1.0%	-59.3*	-20.9%
Cc1ccc(-n2c(/C=C/c3ccc(Br)s3)nc3ccccc3c2=O)cc1	20.6µM*	23.1µM*	?	.	.	-24.6%
O=C(CN1C(=O)CN=C(c2ccccc2)c2ccccc21)Nc1cccc(C(F)(F)F)c1	?	?	?	.	.	-82.1%
O=[N+]([O-])c1ccc2nc(N3CCNCC3)ccc2c1	20.6µM*	?	-3.8%	-0.1%	-52.9*	-49.6%
COC(=O)c1nc(-c2ccc3c(n2)C(=O)C(N)=C(OC)C3=O)c(N)c(-c2ccc(OC)c(OC)c2O)c1C	0.92µM*	0.461µM*	?	-13.7%	-55.1*	-146.0%
COC(=O)C1=C(c2ccc(OC)c(OC)c2)C[C@@H]2CC[C@H]1N2C(=O)N1CCC(C)CC1	10.3µM*	20.6µM*	-0.5%	5.7%	9.2	2.7%
CCCCn1c(NC(=O)c2ccco2)c(C(=O)OCC)c2nc3ccccc3nc21	4.61µM*	9.2µM*	-2.2%	455.8%	?	-32.2%
COC(=O)C1=C(c2ccc(OC)c(OC)c2)C[C@@H]2CC[C@H]1N2C(=O)NC1CC1	-15.4%	?	3.4%	4.2%	1.3	0.5%
CC(C)(C)c1csc(NC(=O)Nc2ccccc2)n1	?	-25.4%	?	-1.0%	-94.3*	-45.5%
FC(F)(F)c1nc(N2CCN(c3ccccc3)CC2)nc2c1CCCCC2	18.4µM*	?	-5.0%	-7.8%	11.9	4.5%
O=C(c1csnn1)N1CCC2(CC1)CN(Cc1ccncc1)C2	-3.4%	7.3%	.	.	.	.
COC(=O)C1=C(c2ccc(OC)c(OC)c2)C[C@@H]2CC[C@H]1N2C(=O)N1CCc2cc(OC)c(OC)cc2C1	?	?	4.7%	0.7%	-4.5	0.1%
CC(Oc1ccccc1)C(=O)Nc1ccc(C(=O)OCc2cc(=O)n3nc(C4CC4)sc3n2)cc1 (stereo unspecified)	?	?	-4.3%	.	.	-24.6%
CN(CC(=O)Nc1ccccc1-c1ccccc1)C1CCCCC1	?	23.1µM*	-26.5%	6.3%	-10.2	-2.9%
O=C1C2C3CCC(C3)C2C(=O)N1c1ccc(OS(=O)(=O)c2ccccc2)cc1 (stereo unspecified)	?	?	-23.3%	-1.6%	10.9	-17.2%
COC(=O)C1=C(c2ccc(F)cc2OCc2ccccc2)C[C@@H]2CC[C@H]1N2C(=O)NCCOc1ccccc1Cl	16.4µM*	20.6µM*	?	-7.7%	-5.0	-9.5%
CC(C)CCOC(=O)c1c(N)n(CC2CCCO2)c2nc3ccccc3nc12 (stereo unspecified)	20.6µM*	?	11.2µM*	i	-65.1*	-0.3%
CCOC(=O)[C@]12Cc3cc(C)ccc3[C@H]1N(CCC(=O)OC)C(=O)c1cc(OC)ccc12	8.2µM*	10.3µM*	.	.	-124.0*	.
O=C(O)CCCO	-22.4%[92.5 µM]	16.1%[92.5 µM]	.	.	.	.
Cc1oc(-c2ccc(F)cc2F)nc1CN1C[C@@H]2C[C@@H](C1)c1cccc(=O)n1C2	-23.2%	20.0%	-18.1%	6.9%	0.9	-6.0%
Cc1ccc(C(=O)Nc2ccc(Cl)cc2C(=O)c2ccccc2)cc1	-3.8%	-11.2%	-6.3%	?	-0.6	-21.4%
Cn1c(O)c(C=NCCN2CCNCC2)c(=O)[nH]c1=O	-9.3%	22.8%	-21.3%	-4.5%	4.5	-42.8%
CN(C)CCc1c[nH]c2ccc(O)cc12	-22.6%[92.5 µM]	?	.	.	.	.
CCOc1ccc(N(C(C)C(=O)Nc2cc(Cl)ccc2OC)S(C)(=O)=O)cc1 (stereo unspecified)	0.517µM*	0.581µM*	?	.	.	-14.1%
SMILES	TDP1 cell noCPT	DT40 TDP1 CPT	TGFb inhibitor	S-ASM inh	IL-1B inflam inh	HepG2 tox
COC(=O)C1=C(c2ccc(OC)c(OC)c2)C[C@@H]2CC[C@H]1N2C(=O)N1CCOCC1	?	20.6µM*	7.9%	3.0%	8.6	0.4%
CC(C)OC(=O)c1c(N)n(CC2CCCO2)c2nc3ccccc3nc12 (stereo unspecified)	?	?	-38.5%	i	-16.8	-21.6%
CN(CC(=O)Nc1cccc(F)c1)CC(=O)Nc1cccc(S(=O)(=O)N(C)c2ccccc2)c1	23.1µM*	23.1µM*	?	-11.8%	-78.8*	-11.3%
CC1=CC2/C=C(\C)CCC(O)C(O)/C=C/C(=O)C23C(=O)NC(CC(C)C)C3C1C (stereo unspecified)	1.84µM*	3.66µM*	3.16µM*	4.7%	-105.9*	-116.5%
CC(N)[C@@H](O)c1ccccc1 (stereo partly specified)	13.2%	2.3%	.	.	.	.
Cn1c(O)c(/C=C2\C=c3ccccc3=NC2=O)c(=O)n(C)c1=O	18.1%	?	1.8%	31.7%	38.5	8.7%
CCOC(=O)[C@]12Cc3ccccc3[C@H]1N(C)C(=O)c1cc(OC)ccc12	14.6µM*	23.1µM*	.	.	-116.1*	.
CN1C[C@H](C(=O)N[C@@]2(C)O[C@@]3(O)C4CCCN4C(=O)C(Cc4ccccc4)N3C2=O)C[C@H]2c3cccc4[nH]cc(c34)C[C@H]21 (stereo partly specified)	-15.3%	12.3%	.	.	.	.
Cc1cc2ccccc2n1CCNC(=O)COc1ccccc1	?	?	-15.2%	3.0%	-7.3	0.2%
CC(C)[C@H]1C(=O)N2CCC[C@H]2[C@]2(O)O[C@](NC(=O)[C@@H]3C[C@@H]4c5cccc6[nH]cc(c56)C[C@H]4N(C)C3)(C(C)C)C(=O)N12	18.8µM*	?	.	.	.	.
COc1ccc(-c2nn(CCC#N)cc2C(=O)Nc2ccccc2Br)cc1	?	-0.9%	-7.4%	-4.8%	18.4	-10.2%
c1coc(CNCCc2c[nH]c3ccccc23)c1	-22.7%	5.3%	5.1%	-2.0%	-13.5	-15.7%
COc1cccc(CNCCc2ccc(F)cc2)c1	?	?	-1.9%	1.6%	-13.9	-37.7%
COC(=O)C1=C(c2ccc(C(C)=O)cc2)C[C@@H]2CC[C@H]1N2C(=O)N1CCC(C)CC1	20.6µM*	18.4µM*	-5.5%	-0.5%	-0.6	-2.0%
